# Compound activity (PubChem BioAssay)
# Compounds with a hit are over-represented: about 3.2% of the library has one in this group of screens.
# CendR NRP1 mod: modulators of CendR peptide binding to human neuropilin-1. inhibition, % at 25 µM. FAM-RPARPAR peptide binding to NRP-1, fluorescence polarization. AID 602438. hit rate 0.85% among 360,000;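 active = inhibition or corrected inhibition above about 18%, plus a signal ratio from 0.5 to 1.5, limit read from the data, passing the limit was not always enough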
# MEKK3 PB1 HTS: modulators (inhibitors or enhancers) of MEK5 binding to human MEKK3 PB1 domain; Q99759; bead-based flow cytometry, Alexa488-MEK5 binding to MEKK3; actives lie on both sides; 0 = blocked by unlabeled MEK5, 100 = vehicle; binding response (% of control), % at 10 µM; hit rate 1.4% among 290,000;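 active = binding response more than 3 SD above or below the average of its plate-row segment, actives on both sides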;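 also: Alexa488 bead fluorescence after subtracting the streptavidin-only scavenger bead signal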
# Target sequence (Q99759 whole entry, looked up, the tested form may be a part): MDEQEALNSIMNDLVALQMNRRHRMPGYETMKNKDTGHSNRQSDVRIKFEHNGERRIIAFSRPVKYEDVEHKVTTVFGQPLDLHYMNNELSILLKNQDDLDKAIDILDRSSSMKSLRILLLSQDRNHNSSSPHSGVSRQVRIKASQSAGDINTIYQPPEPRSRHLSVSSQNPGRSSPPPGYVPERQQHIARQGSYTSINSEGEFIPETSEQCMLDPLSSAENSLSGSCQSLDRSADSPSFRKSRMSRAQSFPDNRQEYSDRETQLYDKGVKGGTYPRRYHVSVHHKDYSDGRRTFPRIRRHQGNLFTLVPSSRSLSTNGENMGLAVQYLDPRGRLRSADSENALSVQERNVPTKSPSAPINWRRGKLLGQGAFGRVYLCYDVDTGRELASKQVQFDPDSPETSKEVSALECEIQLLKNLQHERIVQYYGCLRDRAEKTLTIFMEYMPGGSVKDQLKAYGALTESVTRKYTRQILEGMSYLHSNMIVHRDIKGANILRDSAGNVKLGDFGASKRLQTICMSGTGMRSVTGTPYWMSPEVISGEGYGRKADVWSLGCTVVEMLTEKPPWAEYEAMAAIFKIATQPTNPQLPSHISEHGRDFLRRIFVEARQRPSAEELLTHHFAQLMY
# MEKK2 WT-MEK5: raises or lowers MEK5 binding to wildtype human MEKK2 PB1 domain. bead flow cytometry, Alexa488-MEK5 binding to MEKK2 WT; actives lie on both sides. binding response (% of control), % at 10 µM. hit rate 1.1% among 290,000; in the data active = binding response below about 67% or above about 130%
# MEKK2mut PB1 HTS: signal of MEK5 binding to mutant human MEKK2 PB1 domain. bead flow cytometry, Alexa488-MEK5 binding to MEKK2 mutant. percent response, % at 10 µM. hit rate 0.35% among 290,000; in the data active = percent response above about 24%, passing the limit was not always enough
# SKN-1 inh: inhibitors of C. elegans SKN-1 | C. elegans VP596 Pgst-4::GFP/RFP ratio, acrylamide-induced, 24 h | inhibition, % at 21.8 µM | hit rate 0.49% among 360,000;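 active = interference check ratio from 0.5 to 1.5 plus GFP to RFP signal ratio inhibition reaching or exceeding a fixed threshold, cut at about 30% in these data, passing the limit was not always enough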
# MEKK2wt confirm: raises or lowers MEK5 binding to wildtype human MEKK2, retest; AID 1892; bead flow cytometry, Alexa488-MEK5 binding to MEKK2 WT; actives lie on both sides; hit rate 2.4% among 5,900; binding response (% of control), % at 10 µM; shares compounds with MEKK3 PB1 HTS; in the data active = binding response below about 16% or above about 210%; inactive = in between
# MEKK2mut confirm: signal of MEK5 binding to mutant human MEKK2, retest; percent response, % at 10 µM; bead flow cytometry, Alexa488-MEK5 binding to MEKK2 mutant; hit rate 2% among 5,900; AID 1893; shares compounds with MEKK3 PB1 HTS; in the data active = percent response mostly above about 71%, no sharp cut-off; inactive = mostly below about 38%;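 also: higher means compound restores mutant binding toward wildtype level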
# MEKK3 confirm: MEKK3-MEK5 PB1 inhibition, single concentration confirmation | shares compounds with MEKK3 PB1 HTS | bead flow cytometry, Alexa488-MEK5 binding to MEKK3; hits give low values | binding response (% of control), % at 10 µM | hit rate 1.8% among 5,900 | AID 1894;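 active = binding response below 72% of control, or above a set upper limit, though filed actives all read lower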;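 also: 100% = DMSO only wells and 0% = binding blocked by excess unlabeled MEK5; lower values mean stronger disruption of MEK5 binding to MEKK3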
# Active calls of the source: *; . = no result given; [ ] = another dose, or the depositor's remark.
SMILES,CendR NRP1 mod,MEKK3 PB1 HTS,MEKK2 WT-MEK5,MEKK2mut PB1 HTS,SKN-1 inh,MEKK2wt confirm,MEKK2mut confirm,MEKK3 confirm
O=C(C[n+]1ccccc1)N/N=C/c1cccc(Cl)c1Cl,12,88,66*[inhibitor],-2,14,109,4,104
COc1cc(Cl)c(CN2CCC(CO)(CCOc3ccccc3)CC2)cc1OC,-8,99,104,8,-5,.,.,.
COc1cccc(CN2CCCCC2C(=O)O)c1 (stereo not drawn),4,40*[inhibitor],60,-26,4,98,3,98
O=C(Cn1nc(CNc2ccc(Cl)cc2)[n+]2c1CCCCC2)c1ccc(Br)cc1,-14,99,120,0,10,.,.,.
COC(=O)c1ccc2nc(-c3ccc(Cl)cc3)c(Cc3ccsc3)n2c1,-16,.,.,.,0,.,.,.
COc1cccc(/C=N/n2c(CO)nc3ccccc32)c1OC,-4,71*[inhibitor],77,-8,11,106,5,103
Cc1ccc(CN2CC(C(=O)Nc3ccccc3N3CCCC3)CC2=O)cc1 (stereo not drawn),-4,.,.,.,-2,.,.,.
COC(=O)c1ccsc1NC(=O)CN1CCN(Cc2ccc3c(c2)OCO3)CC1,1,99,106,3,15,.,.,.
C=C1CCN([C@@H](Cc2ccccc2)C(=O)NCCC(C)C)S(=O)(=O)c2ccccc21,16,102,99,3,3,.,.,.
CC(=O)c1ccc(NS(=O)(=O)c2ccc(N)cc2)cc1,-2,135*,118,1,1,101,12,104
CCCn1nc(C(=O)OCC(=O)c2ccc3c(c2)NC(=O)CO3)c2ccccc2c1=O,-7,132*,97,7,9,112,8,106
Cc1cc(NC(=O)CN(C)CC(=O)Nc2ccc(F)c(F)c2F)no1,2,.,.,.,4,.,.,.
Cn1c(=O)c2c(ncn2CC(=O)OCC(=O)c2ccc(Br)cc2)n(C)c1=O,-34,.,.,.,9,.,.,.
CCOc1cccc(C(=O)NC(=S)Nc2cccc(C)c2)c1,3,130*,105,0,-12,100,0,100
CCOC(=O)NN1C(=O)c2ccccc2NC1c1ccccc1 (stereo not drawn),-5,149*,105,1,2,119,15,107
Cc1ccccc1Oc1nc2c(C)cccn2c(=O)c1/C=C(\C#N)C(=O)Nc1c(C)n(C)n(-c2ccccc2)c1=O,-22,137*,102,0,0,68,-18,65*
Cc1cccc(-n2cc(CN3CCN(Cc4nccn4C)CC3)c(-c3cccc(F)c3)n2)c1,10,106,153*,34,11,138,19,107
Cc1ccc(N=C2NC(=O)/C(=C/c3cccn3C)S2)cc1C,-2,91,94,-10,10,.,.,.
CC(O)Cn1c(N2CCCC2)nc2c1c(=O)n(C)c(=O)n2C (stereo not drawn),-2,102,107,7,8,.,.,.
O=[N+]([O-])c1ccc(-c2cnc3ccccc3n2)cc1,-5,110,117,11,32,.,.,.
Cn1c(SCC(=O)Nc2ccccc2F)nc2c(c1=O)SCC2,12,101,106,8,9,.,.,.
OCCN(CCO)CC(O)COc1ccc(C23CC4CC(CC(C4)C2)C3)cc1 (stereo not drawn),-16,132*,122,3,12,140,15,107
O=C(COc1ccc(Br)cc1CNCCc1ccccc1)NCc1ccccc1,15,100,145*,6,-2,150,35,112
Cc1ccc(N/C(N)=N/c2nc(CSc3ccccn3)cc(=O)[nH]2)c(C)c1,4,97,92,-2,12,.,.,.
Cn1cc(-c2csc(C(O)c3ccc(F)c(F)c3)n2)cn1 (stereo not drawn),-2,.,.,.,23,.,.,.
SMILES,CendR NRP1 mod,MEKK3 PB1 HTS,MEKK2 WT-MEK5,MEKK2mut PB1 HTS,SKN-1 inh,MEKK2wt confirm,MEKK2mut confirm,MEKK3 confirm
Cc1cc(=O)[nH]c(SCc2cccc(Br)c2)n1,-3,108,105,6,0,.,.,.
CC(=NCc1ccco1)c1c(C)[nH]n(-c2nc3ccccc3s2)c1=O,-12,99,97,0,1,.,.,.
Cc1ccc(/C=N/NC(=O)c2nc3nc(C)cc(C)n3n2)cc1,4,108,105,1,-3,.,.,.
O=C1Nc2ccc(F)cc2C12OCCO2,1,99,105,1,-7,.,.,.
COc1ccc(OC)c(C2C3=C(CCCC3=O)Nc3nnnn32)c1 (stereo not drawn),-4,133*,107,0,-10,99,-3,98
CCOc1ccccc1N1CCN(CC(=O)N(C)CC(=O)Nc2ccccc2CC)CC1,4,.,.,.,-25,.,.,.
O=C(NCC(O)c1ccc2ccccc2c1)c1c(F)cccc1F (stereo not drawn),7,104,104,3,3,.,.,.
COc1ccc2nc(C)cc(Nc3ccccc3OC)c2c1,-12,.,.,.,5,.,.,.
COc1ccc(NS(=O)(=O)c2cc(NC(=O)C(CC(C)C)NC(N)=O)ccc2N2CCOCC2)cc1 (stereo not drawn),-10,.,.,.,13,.,.,.
O=C(CNS(=O)(=O)c1cccs1)NCc1ccc(F)cc1,1,142*,130,6,4,102,1,102
CCN(CC)c1ccc2cc(-c3nc(-c4ccc(OC)cc4)cs3)c(=O)oc2c1,.,183*,232*,289*,.,52,-44,60*
CC(C)(C)NCC(O)c1ccc(O)c(CO)c1 (stereo not drawn),.,104,111,4,.,.,.,.
COCCCNC(=S)NC1CC2CCCC(C1)N2Cc1cccs1 (stereo not drawn),10,79,87,-9,7,.,.,.
COc1cc(Cl)c(C)cc1NC(=O)c1cc(S(=O)(=O)N(C)C)ccc1N1CCCC1,1,148*,104,1,6,102,-2,103
O=C(COC(=O)CCNS(=O)(=O)c1ccc2c(c1)OCCO2)NC1CCCc2ccccc21 (stereo not drawn),8,124*,115,4,0,100,-2,100
Cc1ccc(N(C(=O)C2CCCC2)C2C=CS(=O)(=O)C2)cc1 (stereo not drawn),0,90,97,-1,18,.,.,.
CC(C)c1ccc(C2C3CSCC=C3C(C#N)=C(N)C2(C#N)C#N)cc1 (stereo not drawn),.,1.0*[inhibitor],1.0*[inhibitor],-21,.,88,-2,98
Cc1ccccc1S(=O)Cc1ccc(C(=O)N2CCN(C3CCCCC3)CC2)o1 (stereo not drawn),5,.,.,.,-9,.,.,.
